In PubChem BioAssay (NCI):
Values joined by “and” are separate entries in the source; they are usually repeats but may differ in a detail not shown here. Equal entries are not always repeated. About 79,000 compounds went through this panel and 15% of them were active in at least one assay; those are over-represented in the sample as a whole. Rule as the data show it: active = growth inhibition above about 70%; inactive = the rest.

Columns and labels:
[1] = NCI Yeast Anticancer Drug Screen. Data for the rad50 strain (AID 155);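 also: 0% = growth of vehicle-only cultures of the same strain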; conditions: S. cerevisiae rad50 strain growth inhibition, active compounds read high; at 50.0 µM unless noted
Method in brief: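 Compounds were tested on a yeast strain with an engineered DNA damage repair alteration; the reported value is growth inhibition normalised to vehicle treatment.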

[2] = NCI Yeast Anticancer Drug Screen. Data for the mec2-1 strain (AID 157); conditions: S. cerevisiae mec2-1 strain, active compounds read high; at 50.0 µM unless noted
Method in brief: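 Cells of the genetically defined mec2-1 yeast strain are incubated with test compound. Inhibition of growth is calculated against vehicle-treated controls.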

[3] = NCI Yeast Anticancer Drug Screen. Data for the sgs1 mgt1 strain (AID 161);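 also: 0% = growth of cultures given vehicle only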; conditions: S. cerevisiae sgs1 mgt1 strain, active compounds read high; at 50.0 µM unless noted
Method in brief: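 Mutant yeast exposed to compound; growth scored against vehicle-only wells.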

[4] = NCI Yeast Anticancer Drug Screen. Data for the cln2 rad14 strain (AID 165);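 also: 0% = growth equal to vehicle treated cultures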; conditions: S. cerevisiae cln2 rad14 strain, active compounds read high; at 50.0 µM unless noted
Method in brief: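 The screen exposed genetically defined yeast (cln2 rad14) to test compounds and scored growth inhibition relative to vehicle-treated controls.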

[5] = NCI Yeast Anticancer Drug Screen. Data for the bub3 strain (AID 167); conditions: S. cerevisiae bub3 mutant strain, active compounds read high; at 50.0 µM unless noted
Method in brief: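 Growth of a checkpoint-deficient yeast mutant is measured after compound exposure. Values represent inhibition relative to vehicle.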

[6] = NCI Yeast Anticancer Drug Screen. Data for the mlh1 rad18 strain (AID 175); conditions: S. cerevisiae mlh1 rad18 strain growth inhibition, active compounds read high; at 50.0 µM unless noted
Method in brief: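 Compound-treated yeast growth, normalised to vehicle controls. Strain bears defined DNA repair mutations.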

Measured: growth inhibition

Cn1cnc2nc(Cl)nc(N)c21
inactive: [1] 0% | [2] -4.15% | [3] 6.05% | [4] -16.6% | [5] 7.75% | [6] -9.4%

CCc1n[nH]c(=O)n1-n1c(C)ccc1C
inactive: [1] -15.8% | [2] -25.9% | [3] -5.2% | [4] 3.15% | [5] -33% | [6] -15.2%

CC1(C)OC2OC3C(Br)C(=O)OC3C2O1 (centres undefined)
inactive: [1] 14.8% | [2] -8.45% | [3] 24.7% | [4] 9.65% | [5] 24.1% | [6] 26.2%

CCc1cc(C)c(C)cc1O
inactive: [1] -28.8% | [2] -31.6% | [3] -38.9% | [4] 0.5% | [5] -24.9% | [6] -22.4%

COc1cc2cnc(-c3ccccc3)c(O)c2cc1OC
inactive: [1] 12.3% | [2] -5.25% | [3] 12% | [4] 1.3% | [5] 40.1% | [6] -6.55%

CCCCCCC/C=C/C1CC(=O)OC1=O (centres undefined)
inactive: [1] 18.4% | [2] 11.2% | [3] 9.55% | [4] 7.05% | [5] 4.05% | [6] 29.6%

CC(C)(CO)C(O)C(=O)NN (centres undefined)
inactive: [1] -2.8% | [2] 2.95% | [3] 8.6% | [4] -6.25% | [5] -3.9% | [6] 3.25%

CCCC(=O)N(C(C)C)C(C)C
inactive: [1] 11.2% | [2] 22% | [3] 12.5% | [4] 6.6% | [5] 8.5% | [6] 8.8%

SCCNCc1ccccc1
inactive: [1] 20.9% | [2] -13.1% | [3] 6.9% | [4] 9.85% | [5] 6.9% | [6] 10.2%

O=c1ccc2ccccc2cc1
inactive: [1] 14.3% | [2] -18.6% | [3] 20.8% | [4] -39.9% | [5] 8.15% | [6] 8.4%

Cc1cc(N)c(N)cc1C
inactive: [1] 45.1% | [2] 4.15% | [3] 52.2% | [4] 20.1% | [5] 35.9% | [6] 38.5%

O=C(CCC(=O)c1ccccc1)NCc1ccccc1
inactive: [1] 11.2% | [2] -6.2% | [3] 4.4% | [4] 5.55% | [5] 6.5% | [6] 2.1%

CCCOc1cc2c(cc1C(C)c1ccc(OC)c(C)c1)OCO2 (centres undefined)
inactive: [1] -3.55% | [2] 3.45% | [3] -6% | [4] -87.7% | [5] 4.55% | [6] 4.15%

Cc1ccc2nc(C=Nc3ccccc3Cl)cc(C)c2c1
inactive: [1] -7.4% | [2] -5.85% | [3] -9.3% | [4] 17.8% | [5] -4.45% | [6] 3.2%

Nc1ncnc2c1ncn2C1OC(COP(=O)(O)O)C(O)C1O (centres undefined)
inactive: [1] -9.65% and -9.3% | [2] 1.65% and -12.6% | [3] 15.6% and -9.1% | [4] 2.95% and 9.25% | [5] 0.85% and -17.9% | [6] -9% and -13.2%

C=C1CC(C2OCOC3COCOC32)OC1=O (centres undefined)
inactive: [1] -44.1% | [2] -12.9% | [3] -14.8% | [4] -22.6% | [5] 17.2% | [6] -2.1%

COc1ccc(/C=N/NS(=O)(=O)c2ccc(NC(C)=O)cc2)cc1
inactive: [1] -15.2% | [2] -30.1% | [3] 16.4% | [4] 22.8% | [5] -21.8% | [6] -9.15%

Cc1ccc(C)n1-c1ccccc1
inactive: [1] -12.6% | [2] -37.5% | [3] -7.75% | [4] 9% | [5] -8.2% | [6] -19.4%

OC(Cc1ccc2ccccc2n1)(C(F)(F)F)C(F)(F)F
inactive: [1] -53.8% | [2] -43.6% | [3] -37.4% | [4] -3.85% | [5] -29.9% | [6] -21.8%

O=C(c1ccccc1)C1CC1C(=O)c1ccccc1 (centres undefined)
inactive: [1] -3.55% | [2] -11.8% | [3] -6.1% | [4] -61.5% | [5] 38.3% | [6] -3.45%

COc1ccc(N2CC[N+](c3ccc(N(C)C)cc3)=C2C2=[N+](c3ccc(N(C)C)cc3)CCN2c2ccc(OC)cc2)cc1
inactive: [1] 0.3% | [2] -6.8% | [3] -17.4% | [4] -7.6% | [5] -10.2% | [6] 20.5%

N#CC1(C(=O)c2ccccc2)C=Cc2ccccc2N1C(=O)c1ccccc1 (centres undefined)
inactive: [1] -6.85% | [2] 16.4% | [3] -0.85% | [4] 12.4% | [5] 26.2% | [6] -19.2%

O=C(Nc1nccs1)c1ccccc1F
inactive: [1] 3.8% | [2] -0.9% | [3] -12.2% | [4] -53.3% | [5] -8.45% | [6] -3.15%

COc1cccc(C2C(C(=O)Nc3cc(=O)n(C)c(=O)n3C)=C(C)NC(C)=C2C(=O)Nc2cc(=O)n(C)c(=O)n2C)c1O
inactive: [1] -15.1% | [2] 13% | [3] 13.4% | [4] 12.2% | [5] 2.55% | [6] 14.8%

c1ccc(CNc2nn[nH]n2)cc1
inactive: [1] 2.65% | [2] 5.1% | [3] -5.9% | [4] -20.6% | [5] 4.2% | [6] 9%

FC(F)(F)c1ccc2nc(NCc3ccccc3)c(-c3ccccc3)nc2c1
inactive: [1] 3.85% | [2] 15.6% | [3] 24.6% | [4] -6.25% | [5] 26.9% | [6] 35.8%

CCCCS(=O)/C=C\S(=O)CCCC (centres undefined)
inactive: [1] -7% | [2] 6.3% | [3] 4.75% | [4] -16.2% | [5] 8.55% | [6] 1.6%

COc1cccc(C2c3cc4c(cc3OC(NNS(=O)(=O)c3ccc(C)cc3)C2C)OCO4)c1OC (centres undefined)
inactive: [1] 3.75% | [2] 4.55% | [3] 10.3% | [4] 8.05% | [5] 36.9% | [6] 18.2%

CCCCOC/N=C(/N)NC#N
inactive: [1] 10.9% | [2] 2.15% | [3] -5.2% | [4] 28.6% | [5] -4.1% | [6] 17.7%

CN(C)c1ccc(/C=C(\C#N)c2ccc(F)cc2)cc1
inactive: [1] -2.65% | [2] -1.8% | [3] 3.05% | [4] -26.6% | [5] -6.75% | [6] -17.8%

CCCNC(=O)NS(=O)(=O)c1ccc(Cl)cc1
inactive: [1] -4.15% and -5.15% | [2] 0.2% and -0.4% | [3] 4.2% and 1.6% | [4] 15.6% and -26.4% | [5] 11.7% and 23.1% | [6] 38.3% and -7.15%

CCC(CN)C(F)(F)C(F)(F)C(F)(F)F (centres undefined)
inactive: [1] 4.65% | [2] -12.2% | [3] -5.45% | [4] 2.7% | [5] 8.3% | [6] 6.05%

COc1ccc(C2Oc3cc(OC)c(O)cc3[C@@H]2C)cc1 (some centres undefined)
inactive: [1] -7.35% | [2] 28.6% | [3] 2.55% | [4] 15.6% | [5] 54.8% | [6] 31%

O=C(O)c1cccc(C(=O)O)c1-c1c(C(=O)O)cccc1C(=O)O
inactive: [1] -5.2% | [2] 17.8% | [3] 7.7% | [4] -80.5% | [5] 7.45% | [6] 4.05%

Cn1cnc2[nH]c(=O)[nH]c(=O)c21
inactive: [1] 3.9% | [2] 12.9% | [3] -8.95% | [4] 1.95% | [5] 8.85% | [6] -0.75%

O=S1(=O)OCCOS(=O)(=O)C1(Br)Cc1ccccc1
inactive: [1] -67.7% | [2] -40.6% | [3] -37.5% | [4] -40.4% | [5] -63.8% | [6] -24.2%

CCOC(=O)c1cc2c(-c3ccccc3)c(-c3ccccc3)c(-c3ccccc3)c(-c3ccccc3)n2n1
inactive: [1] 10.2% | [2] 15.2% | [3] 0.25% | [4] 31.9% | [5] -1.45% | [6] -0.4%

CC1=NN(C(=O)Cc2ccccc2)C(=O)/C1=C\c1ccc(O)cc1
inactive: [1] -18.9% | [2] -36.1% | [3] -47.4% | [4] -4.2% | [5] -13.2% | [6] -29.2%

CCCN(CCC)CC(O)CNc1cc(OC)cc2cccnc12 (centres undefined)
inactive: [1] 9.75% | [2] -16.2% | [3] 6.7% | [4] -35.7% | [5] 19.9% | [6] 5.7%
